Source: PubChem (National Center for Advancing Translational Sciences (NCATS))
In the library only some 12% were active in any assay of this set; here they are far more common.
JMJD2A Tudor inh: blocks the human JMJD2A Tudor domain. actives 4.4% (n = 390,000). Potency, µM (doses to about 114 µM), inactives show top-dose activity change, negative = inhibition, usual class: inhibitors. AID 504339. AlphaScreen JMJD2A-Tudor / H3K4me3 peptide binding; also: % is scaled to controls: 0 for no effect and ±100 for the full control effect; nearly all actives have a fitted effect of over 50% in size
G9a block: inhibitors of human histone lysine methyltransferase G9a; AID 504332; actives 8.8% (n = 350,000); Potency, µM (series often up to 102 µM), without a hit: top-dose activity, negative = inhibition, hits mostly inhibitors; Q96KQ7; G9a H3K9 monomethylation, AlphaScreen, 2 h; also: % is scaled to controls: 0 for no effect and ±100 for the full control effect; nearly all actives have a fitted effect of over 75% in size
Target sequence (Q96KQ7 913-1193 limits assumed): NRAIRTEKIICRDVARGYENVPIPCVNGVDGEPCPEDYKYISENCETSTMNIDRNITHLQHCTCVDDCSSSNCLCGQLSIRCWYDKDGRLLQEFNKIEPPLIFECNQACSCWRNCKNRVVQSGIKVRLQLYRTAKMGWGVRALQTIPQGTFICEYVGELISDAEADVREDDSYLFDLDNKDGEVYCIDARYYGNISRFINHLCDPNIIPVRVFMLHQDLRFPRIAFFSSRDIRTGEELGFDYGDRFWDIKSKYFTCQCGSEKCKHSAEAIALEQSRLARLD
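Quantitative HTS format: methyltransferase activity on a biotin-tagged H3K9 peptide is measured by AlphaScreen, using a rabbit anti-monomethyl-H3K9 antibody with streptavidin donor and anti-IgG acceptor beads. Final levels are 20 nM enzyme, 500 nM peptide, 20 uM SAM; 2 h RT.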
BAZ2B inh: inhibitors of human BAZ2B bromodomain | Q9UIF8 | AlphaScreen BAZ2B-H3K14Ac peptide displacement | Potency, µM (series often up to 114 µM), without a hit: top-dose activity change, negative = inhibition, usual class: inhibitors | actives 4.4% (n = 360,000); also: % is scaled to controls: 0 for no effect and ±100 for the full control effect; nearly all actives have a fitted effect of over 60% in size
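In this displacement format the biotinylated H3(5-23) peptide acetylated at Lys14 serves as ligand at 50 nM, with BAZ2B at 50 nM in PBS pH 7.4 containing 0.01% Tween-20. Donor and acceptor beads are 10 ug/mL final.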
Sfp PPTase inh: Sfp phosphopantetheinyl transferase inhibition | Q9F4F7 | Biochemical Sfp PPTase activity, qHTS | Potency, µM, inactives show largest response in the series, negative = inhibition, usual class: inhibitors | actives 3.5% (n = 310,000) | AID 1490;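 also: the enzyme is Sfp with the accession as filed and its product quenches rhodamine fluorescence; 0% = enzyme reaction without inhibitor and -100% = no enzyme wells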
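Buffer: 50 mM Hepes-Na pH 7.6, 10 mM MgCl2, 0.01% Nonidet P-40, 0.01% BSA. Enzyme 15 nM, pre-exposed to compound 15 min; substrates then added and fluorescence change tracked over 30 min.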
HP1b binding inh: blocks HP1-beta chromodomain binding to methylated histone tails. AlphaScreen HP1-beta / biotin-H3K9me3 peptide binding. actives 0.56% (n = 390,000). P83916. Potency, µM (highest dose often 114 µM), without a hit: top-dose activity change, negative = inhibition, usual class: inhibitors. AID 540317; also: nearly all actives have a fitted effect of over 70% in size
Target sequence (P83916 whole entry, looked up): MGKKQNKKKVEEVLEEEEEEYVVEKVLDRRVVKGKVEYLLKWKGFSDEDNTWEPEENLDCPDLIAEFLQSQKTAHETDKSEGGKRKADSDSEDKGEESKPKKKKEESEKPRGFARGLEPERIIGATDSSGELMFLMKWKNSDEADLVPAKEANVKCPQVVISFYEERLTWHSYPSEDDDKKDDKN
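AlphaScreen: HP1-beta (50 nM) preformed 30 min with biotin-H3(1-18)K9me3 peptide (50 nM) in PBS pH 7.4, 0.01% Tween-20. Compound added for 30 min at RT, then streptavidin donor/nickel chelate acceptor beads (10 ug/mL) for 30 min.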
* = called active by the depositor; ? = inconclusive; · = no result shown; ! = not confirmed by another sample; [ ] = dose if it differs, or a comment. Calls follow the shape of the dose curve; as a rule, active = well fitted curve in the direction sought with a large enough effect; inconclusive = small, poorly fitted or top-dose-only effect, or another doubt; inactive = no such curve, though single readings can be large; an effect the other way counts as inactive or inconclusive. Potency is read from the fitted curve at half-maximal effect.

SMILES | JMJD2A Tudor inh | G9a block | BAZ2B inh | Sfp PPTase inh | HP1b binding inh
COCCCC/C(=N\OCCN)c1ccc(C(F)(F)F)cc1 | -9% | 66%[59 µM] | -2% | 56µM*! | 92%
COc1ccc(/C=C/C(=O)NNC(=O)c2ccncc2)c(OC)c1 | -12% | 26%[12.7 µM] | -24% | · | 36%
C=C(C)CC(Nc1ccc(OC)cc1)c1ccco1 (configuration not stated) | 3% | ? | 50µM* | 14% | 38%
Nc1nc(NC2CC2)c2ncn([C@H]3C=C[C@@H](CO)C3)c2n1 | · | ? | · | 4% | ·
CCOc1ccc(-c2nc(CSCC(=O)NC3CCCc4ccccc43)c(C)o2)cc1 (configuration not stated) | -27% | ? | ? | 22µM* | 26%
COc1cccc(C(=O)Nc2nc(-c3ccncc3)cs2)c1 | -16% | 32µM* | · | ? | 7%
O=C1c2cccc3c([N+](=O)[O-])ccc(c23)C(=O)N1Cc1cccnc1 | -21%[57.1 µM] | ? | 40µM* | ? | ?
CSc1ccc(-c2sc(Nc3cccc4ccccc34)n[n+]2-c2ccccc2)cc1 | 79µM* | · | 18µM* | 50µM* | 13%
CC1CN(C(=O)CSc2nc(N)cc(N)n2)CC(C)O1 (configuration not stated) | 5% | 13%[2.33 µM] | 8% | · | 26%
Cc1ccccc1C(=O)Nc1sc2c(c1C(=O)O)CCC2 | -11% | 50µM* | ? | 12% | 1%
O=C(c1cc2ccccc2oc1=O)N(Cc1cccc(Cl)c1)C1CCS(=O)(=O)C1 (configuration not stated) | -6% | 5%[59 µM] | 0% | · | 45%
O=C(NCC(c1ccc(F)cc1)N1CCOCC1)c1ccc(Br)o1 (configuration not stated) | -20% | 50µM* | ? | 18% | 20%
CN1/C(=C\C(=O)CSc2nnc(N)s2)C(C)(C)c2ccccc21 | -26% | 20%[59 µM] | -2% | 7% | 22%
CCCn1c(N)c(C(=O)COC(=O)/C=C/c2ccc(OC(F)F)c(OC)c2)c(=O)[nH]c1=O | -6% | · | · | · | 20%
O=C(NNc1ccccc1F)c1ccccc1 | -11% | 28µM* | 2% | -1% | 40%
CCc1ccc(S(=O)(=O)c2cn(C)c3cc(N4CCCCC4C)c(F)cc3c2=O)cc1 (configuration not stated) | -2% | -31%[59 µM] | -2% | · | 42%
COc1ccc(CN2CCNC(=O)C2CC(=O)NCCCC2CCCC2)c(C)c1C (configuration not stated) | -31% | ? | ? | 1% | 21%
COc1ccc(NC(=O)NNC(=O)C(C)Oc2ccc3ccccc3c2)cc1OC (configuration not stated) | -29% | -11% | -25% | 8% | 17%
COc1cccc(NC(=O)C2CCOC2=O)c1 (configuration not stated) | -3% | · | · | · | 46%
O=C(Nc1ccccc1)Nc1cccc2nsnc12 | 64% | 25%[12.7 µM] | 24% | 63µM* | 96%
CCOc1ccc(S(=O)(=O)N2Cc3ccccc3CC2C(=O)O)cc1 (configuration not stated) | 3%[11.4 µM] | 50µM* | ? | 24% | 26%
COc1cc(CNCc2c[nH]c3ccccc23)cc(OC)c1 | 3.5µM* | 14µM* | 56µM* | -3% | ?
COc1ccc(N2CCN(C(=O)c3ccc4c(c3)NC(=O)C(CSCc3cccc(F)c3)N4)CC2)cc1 (configuration not stated) | · | 20µM* | -37% | 56µM* | ·
Cc1cccn2c(Nc3ccc4c(c3)OCCO4)c(-c3ccc(Br)o3)nc12 | 22µM* | 11µM* | 11µM* | · | ?
CN1CCN(CCCCOc2ccccc2C=O)CC1 | 4µM* | · | 22µM* | 25µM* | ?
SMILES | JMJD2A Tudor inh | G9a block | BAZ2B inh | Sfp PPTase inh | HP1b binding inh
CCCCCC(=O)Cc1cc(O)cc2c1C(=O)Oc1cc(O)c(C(=O)O)c(CCCCC)c1O2 | 79µM* | -23%[59 µM] | ? | 9% | -9%
CCOc1ccccc1N(CC(=O)NCCSc1ccccc1)S(=O)(=O)c1ccccc1 | -11% | -31%[59 µM] | -7% | · | 4%
O=C(O)CCc1ccc(-c2cccs2)n1CC1CCCO1 (configuration not stated) | ? | 18µM* | -33% | -20% | -2%
COc1ccc(NS(=O)(=O)c2cc(NC(=O)c3ccco3)ccc2N2CCCCC2)cc1 | -27%[57.1 µM] | -8%[59 µM] | -10% | 10% | 15%
CC1(C(=O)N2CCN(Cc3ccccc3Cl)CC2)CC1(Cl)Cl (configuration not stated) | -7% | -12% | -4% | 7% | 29%
CCC(C)(O)c1[nH]c2ccc(C(F)(F)F)cc2c1C (configuration not stated) | -29% | ? | -37% | 21% | 31%
O=C(O)C(Cc1c[nH]c2ccccc12)NS(=O)(=O)c1ccc2ccccc2c1 (configuration not stated) | -10% | -12% | -4% | -11% | 31%
O=C(Nc1ccc(Cl)cc1)OCCn1nnnc1C(c1ccccc1Cl)N1CCOCC1 (configuration not stated) | 35µM* | 11%[59 µM] | -3%[57.1 µM] | 1% | -18%
Cc1ccc(C(=O)Nc2ccc(-c3cn4cccnc4n3)cc2)cc1C | 3% | 4%[59 µM] | -16% | · | 42%
COc1ccc(S(=O)(=O)NCC(c2ccc(N(C)C)cc2)N2CCc3ccccc32)cc1 (configuration not stated) | 22µM* | 13µM* | ? | · | ?
CCOC(=O)N1CCN(CC(=O)c2ccc3c(c2)CCN3C(C)=O)CC1 | -23% | 32µM* | -1% | -24% | 31%
Cc1ccc(-c2noc(CN(C3CCCCC3)S(=O)(=O)c3ccc(F)cc3)n2)cc1 | 10% | 26%[59 µM] | 14% | · | 43%
COC(=O)C(CCSC)NC(=O)c1c(C)oc2ncn(CC(C)C)c(=O)c12 (configuration not stated) | -7% | -23%[59 µM] | 5%[57.1 µM] | · | 27%
CCC(C(=O)OCC(=O)Nc1ccc(SC(F)F)cc1)c1ccccc1 (configuration not stated) | 16% | 85%[59 µM] | 33% | 33% | 66%
CCCCN1CC(c2nc3ccccc3n2CCCCOc2ccc(C)c(C)c2)CC1=O (configuration not stated) | -13% | -36%[59 µM] | -12% | · | 24%
CC(C)NC[C@H](O)c1ccc(O)c(O)c1 | -15% | 8.9µM*! | 12% | 4µM*! | 12%
CCOc1ccccc1NC(=O)c1cc(C(=O)Nc2ccccc2OCC)cc(N2C(=O)CCC2=O)c1 | 1% | 13% | -23% | -7% | 39%
Cc1ccc(N2C(=O)CCSC23C(=O)N(Cc2ccccc2)c2ccccc23)cc1F (configuration not stated) | ? | ? | -22%[57.1 µM] | · | -10%
CNC(=O)C1CCC(Cn2c(=O)c3sccc3n(CC(=O)Nc3cc(F)ccc3F)c2=O)CC1 (configuration not stated) | 2% | 7%[59 µM] | 0% | · | 62%
